Screening data as filed in PubChem BioAssay.
TGFb SMAD3 inh = TGF-b pathway inhibition; HepG2 CAGA-GFP TGF-b/SMAD3 reporter, GFP fluorescence, 18 h; TGF-beta stimulated, 500 pg/mL final; Potency, µM (titrated, usually from 46.1 µM), for the others: at the highest dose activity, negative = inhibition, most hits filed as inhibitors; 1.2% of 410,000 active; also: % is scaled to controls: 0 for no effect and ±100 for the full control effect; nearly all actives have a fitted effect of over 65% in size
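Cell-based qHTS in HEPG2 carrying a CAGA-GFP Smad reporter; compounds added before 500 pg/mL final TGF-beta, 18 h incubation at 37 degrees C, GFP fluorescence quantified per cell by imaging cytometry.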
RORgamma inh = inhibitors of mouse ROR gamma transcriptional activity; Drosophila S2 Gal4-RORgamma UAS-luciferase reporter, 20 h; Potency, µM (titrated, usually from 53.6 µM), inactives show at the top dose activity change, negative = inhibition, usual class: inhibitors; 5.4% of 310,000 active; also: % is scaled to controls: 0 for no effect and ±100 for the full control effect; nearly all actives have a fitted effect of over 60% in size
Target sequence (P51450 whole entry, looked up, the tested form may be a part): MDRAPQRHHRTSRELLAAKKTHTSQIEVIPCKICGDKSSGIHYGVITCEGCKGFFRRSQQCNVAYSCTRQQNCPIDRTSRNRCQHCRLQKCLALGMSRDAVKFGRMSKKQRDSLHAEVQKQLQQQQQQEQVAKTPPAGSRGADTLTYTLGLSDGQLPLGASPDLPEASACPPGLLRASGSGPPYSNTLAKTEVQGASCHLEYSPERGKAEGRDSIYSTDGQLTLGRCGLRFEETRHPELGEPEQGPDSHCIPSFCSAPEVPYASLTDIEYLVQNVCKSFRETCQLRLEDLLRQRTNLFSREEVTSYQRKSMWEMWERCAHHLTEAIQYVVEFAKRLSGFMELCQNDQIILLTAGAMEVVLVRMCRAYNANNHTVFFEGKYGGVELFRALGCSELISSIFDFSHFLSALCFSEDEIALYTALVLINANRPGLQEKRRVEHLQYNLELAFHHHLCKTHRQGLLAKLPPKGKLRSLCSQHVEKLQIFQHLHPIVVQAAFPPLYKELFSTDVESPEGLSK
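Compounds are pin-transferred onto Drosophila Schneider cells expressing a copper-inducible Gal4–ROR gamma transactivation domain fusion. After 1 hr, copper sulfate is added to 700 uM final; luciferase is read 20 hr later.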
HepG2 viability = kills HepG2 cells in TGF-b inhibitor counter-screen | Potency, µM (top dose mostly 46.1 µM), for the others: at the highest dose activity change, negative = cytotoxicity, most hits filed as cytotoxic | 0.76% of 410,000 active | HepG2 CAGA-GFP viability, ATP luminescence, 18 h
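CellTiter-Glo luminescence gave cytotoxicity after 18 hours at 37 degrees C. The cells were HepG2 CAGA-GFP in 1% FBS DMEM, stimulated with 500 pg/mL TGF-beta after compound addition. %Activity was normalised to no-cell wells (complete cell-killing) and DMSO (no toxicity), and curves were fitted and classified.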
Gal4-VP16 FLuc = counter-screen for ROR gamma inhibitors: Gal4-VP16 reporter; 3.5% of 310,000 active; AID 2546; Drosophila S2 Gal4-VP16 UAS-luciferase, luminescence, 20 h; Potency, µM (titrated, usually from 53.6 µM), for inactives: at the top dose activity, negative = inhibition, usual class: inhibitors;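 also: Gal4-VP16 expression switched on by copper sulfate through the metallothionein promoter; % is scaled to controls: 0 for no effect and ±100 for the full control effect; nearly all actives have a fitted effect of over 50% in size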
S2 tox = cell viability loss in ATXN counter-screen | S2 cells (HEK-293 line with an ATXN2-luciferase reporter) viability, CellTiter-Fluor protease fluorescence, 24 h | Potency, µM (series often up to 56.7 µM), usual class: cytotoxic | 0.49% of 400,000 active; also: nearly all actives have a fitted effect of over 40% in size
ATXN2 expr inh = inhibitors of ATXN2 expression; HEK-293 ATXN2-luciferase reporter, luminescence, 24 h; Potency, µM (doses to about 57 µM), for the others: at the highest dose activity change, negative = inhibition, hits mostly inhibitors; 0.72% of 360,000 active; also: % is scaled to controls: 0 for no effect and ±100 for the full control effect; nearly all actives have a fitted effect of over 55% in size
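ATXN2-luciferase reporter cells (luciferase flanked by upstream and downstream ATXN2 gene portions) were treated 24 h at 37 °C with compounds at up to 57 uM. SteadyGlo luminescence gave expression; GF-AFC fluorescence gave viability.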
Active calls of the source: *; i = inactive; ? = inconclusive; nt = no result shown; [ ] = remark or other dose. An excerpt weighted towards active compounds, which were near 6.3% of everything screened. Calls follow the shape of the dose curve; as a rule, active = well fitted curve in the direction sought with a large enough effect; inconclusive = small, poorly fitted or top-dose-only effect, or another doubt; inactive = no such curve, though single readings can be large; an effect the other way counts as inactive or inconclusive. Potency is read from the fitted curve at half-maximal effect.

SMILES	TGFb SMAD3 inh	RORgamma inh	HepG2 viability	Gal4-VP16 FLuc	S2 tox	ATXN2 expr inh
Cc1cc(C(=O)COc2cccnc2[N+](=O)[O-])c(C)n1Cc1cccs1	0%	9%	2%	-3%	?	?
CCc1cccc(CC)c1NC(=S)NC(C)c1ccccc1 (stereo not drawn)	-22%	4µM*	-31%	?	?	nt
COc1ccccc1N1CCN(C(=O)C2CCN(S(=O)(=O)c3cnc[nH]3)CC2)CC1	2%	nt	-3%	nt	i	-1%
COC(=O)c1ccc(C(=O)OC)c(NC(=O)c2cc3nc(-c4ccc(C)cc4)cc(C(F)(F)F)n3n2)c1	-5%	nt	-16%	nt	i	0%
CCn1nc(C)c(C(=O)Nc2cc(Oc3cc(C)cc(C)c3)cc([N+](=O)[O-])c2)c1C	14µM*	?	-46%	-18%	i	-25%
Cc1ccc(-n2c(-c3ccccc3)n[nH]c2=S)c(C)c1	3%	5µM*	7%	4.5µM*	i	-22%
O=C(NNc1ncnc2sccc12)c1ccc(Cl)cc1	?	?	0%	?	i	14%
CC1(C)CC(=O)C(N=Nc2ccc(F)cc2)=C(O)C1	-13%	2%	-10%	6%	i	1%
O=C(CCC(=O)NNC(=S)Nc1ccccc1)NCc1ccccc1	0%	10µM*	-19%	?	i	66%
CN1CCN(c2ccccc2NC(=O)C(Cc2ccccc2)n2cccc2)CC1 (stereo not drawn)	-5%	23%	-34%	-6%	30µM*	0%
Cc1ccc(-n2cc(CNCCCn3cccn3)c(-c3cccc(C)c3)n2)cc1	?	-35%	-99%	-6%	nt	32µM*
CCc1nc2ccc(C(=O)Nc3ccc(OC)c(OC)c3)cn2c1N(C)C(=O)Cc1ccccc1	3%	nt	-3%	nt	i	3%
C/C(Cn1nnc([N+](=O)[O-])n1)=N\NC(=O)c1ccc(O)cc1O	?	0.5µM*	-32%	2.8µM*	i	?
CCn1c2ccccc2c2cc(C3C(C#N)=C(N)Oc4n[nH]c(COC)c43)ccc21 (stereo not drawn)	10µM*	?	4µM*	?	i	2.5µM*
O=C(CN1CCN(S(=O)(=O)c2ccc(Br)cc2)CC1)N/N=C/c1ccc(Br)s1	-2%	6.3µM*	-10%	8.9µM*	i	-21%
Cc1nn2c(N3CCCC3)cc(C(C)C)nc2c1-c1ccccc1	-6%	14µM*	-11%	-2%	i	3%
C/C(=N\NC(=O)Nc1ccccc1)c1ccc2ccccc2c1	17%	-12%	3%	?	i	1%
COc1ccc(N2C(=O)[C@@H]3C[C@H]2CN3Cc2cccn2-c2ccccn2)cc1Cl	nt	nt	nt	nt	i	nt
COc1cc(/C=N/Nc2ccccc2)ccc1O	3%	-11%	-6%	-1%	i	5%
COc1cc(NCCCn2cnc3c(OCc4ccccc4)ncnc32)cc(OC)c1OC	-6%	nt	0%	nt	?	-3%
CCOc1ccc2nc(N3CCCC(C(=O)NCCc4ccc(OC)cc4OC)C3)sc2c1 (stereo not drawn)	18µM*	nt	-53%	nt	nt	nt
CC(=O)c1cccc(NC(=S)NC(=O)c2ccc(Cl)cc2)c1	-17%	7.1µM*	2%	8.9µM*	i	60%
O=C(Nc1ccc2ccccc2c1)c1cnccn1	-8%	20%	0%	-5%	i	29%
CCCCN1C(=S)NC[C@@H]1Cc1ccccc1	-4%	1.8µM*	-17%	7.9µM*	?	?
COc1ccc(-n2cc(C(=O)c3cc(Cl)ccc3O)cc(C#N)c2=O)cc1	0%	22%	-10%	-5%[10 µM]	nt	-21%
CC(=O)N1CCN(c2ccc(NC(=O)c3cc4ccccc4o3)cc2)CC1	15%	?	11%	21%	i	nt
Fc1ccc(CNc2nc(-c3ccccc3)cc(C(F)(F)F)n2)cc1	-14%	nt	-36%	nt	i	-9%
COc1ccc(S(=O)(=O)NCC(c2ccc(N(C)C)cc2)N2CCc3ccccc32)cc1F (stereo not drawn)	-13%	nt	4%	nt	i	8%
